The values below come from PubChem BioAssay AID1053188 (Broad Institute, 2014).

“And” between values parts separate entries of the source, which are not always exact repeats. Identical values can stand only once. The campaign covered roughly 83,000 compounds. About 780 (0.94%) were called active. The sample holds actives, similar compounds and a random draw of the others, so the mix is not that of the screen. A number with no mark means an inactive call.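 Rule for the calls: active = mean inhibition of at least 50% with a set share of replicates also reaching that level; inconclusive = no clear call, values can overlap the other calls; inactive = the rest.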

The nature of this assay: inhibitors of CD40-induced NF-kB signaling, primary screen, BL2 cells, luciferase reporter, single point (AID 1053188).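 Note: 0% = neutral control wells and 100% = IKK inhibitor VII at 50 µM.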 The following applies: CD40L-induced, 4 h, stronger effect = higher value; at 10 µM unless noted.
As to `CC(=O)c1cc(C#N)c(N2CCCCC2)nc1C`, the inhibition was 12.8%.

Regarding `O=C(Nc1nnc(C2CC2)s1)c1ccccn1`, the inhibition is 12.5%.

Regarding `Cc1noc(C)c1S(=O)(=O)Nc1ccc2c(c1)C(=O)N([C@@H](C)CO)C[C@@H](C)[C@H](CN(C)C(=O)Nc1cccc3ccccc13)OCCCC[C@H](C)O2`, the inhibition was 8.4% [at 25 µM].

As for `COc1ccc(NS(=O)(=O)c2ccc(N3CCOCC3)c(NC(=O)/C=C/C(=O)O)c2)cc1`, the inhibition is 2.43%.

On to `COc1ccc(C(=O)Nc2ccccc2C(=O)N/N=C/c2ccccc2OC)cc1`, for which the inhibition was 53.7% (active).

With `Cc1ccc2c(c1)c1ncn(CCC3=CCCCC3)c(=O)c1n2C`, the inhibition is -13.8%.

In the case of `O=C(NCCc1ccc(F)cc1)c1ccc(S(=O)(=O)N2CCCCC2)cc1`, the inhibition was -1.19%.

Take `O=C(Cc1ccccn1)N1CC(=O)N2[C@H](CO)[C@@H](c3ccc(C#CC4CCCC4)cc3)[C@H]2C1`: the inhibition is -16.2%.

Consider `Cc1cccc(-n2c(=O)c3c(C)c(C)sc3n(CC(N)=O)c2=O)c1`, for which the inhibition was 0.549%.

As to `COCCCN(C(=O)CSCc1ccc(C)cc1)c1c(N)n(Cc2ccccc2)c(=O)[nH]c1=O`, the inhibition was 10%.

In the case of `N#C[C@@H]1N[C@@H](CO)[C@@H]1c1ccc(C#Cc2ccccc2F)cc1`, the inhibition was -72.6% [at 25 µM] (active).

Regarding `O=C(NCCCN1CCCC1=O)c1ccc(S(=O)(=O)Nc2ccccc2)cc1`, the inhibition was 4.15%.

As for `Fc1ccccc1COc1ccccc1CNCc1ccncc1`, the inhibition was 0.766%.

In the case of `N#C[C@@H]1[C@H](c2ccccc2-c2ccccc2)[C@H](CO)N1c1ncc(-c2ccccc2)s1`, the inhibition was -4.27% [at 25 µM].

As for `N/C(=N\OC(=O)Cc1ccc([N+](=O)[O-])cc1)c1ccccn1`, the inhibition is 64.7% (active).

`CSc1ncccc1C(=O)NC1CCCCCC1`: the inhibition is 3.02%.

As to `N#C[C@H]1[C@H](c2ccc(C#Cc3ccc(F)cc3)cc2)[C@@H](CO)N1C(=O)C1CCCC1`, the inhibition is 58.9% (active).

Take `C/C=C/c1ccc(OCC(O)CN2CCCCCCC2)c(OC)c1` (stereo not drawn): the inhibition is 0.219%.

Regarding `COc1cc(C(=O)CCc2ccc3c(c2)OCO3)cc(OC)c1OC`, the inhibition was 1.79%.

Consider `CN(c1nc2ccccc2n2c(-c3ccco3)nnc12)S(=O)(=O)c1ccccc1`, for which the inhibition is 1.82%.

As to `O=C(COC(=O)c1ccncc1)Nc1ccc2c(c1)OCO2`, the inhibition was -1.31%.

Turning to `CSCCC(NC(=O)c1ccco1)C(=O)NCCc1ccc(F)cc1` (stereo not drawn), the inhibition was 0.567%.

As to `CCCCC(=O)Nc1ccc2c(c1)OCCO2`, the inhibition is -54.6%.

For `CCOc1ccc(S(=O)(=O)N2CCC(C(=O)OCc3ccc(OC)cc3)CC2)cc1`, the inhibition was 0.411%.

As for `c1ccc(CNCc2ccc(CNCc3ccccc3)cc2)cc1`, the inhibition was -8.05%.

With `COCCNC(=O)CSc1nc(N)c(NC(=O)c2ccco2)c(=O)[nH]1`, the inhibition is 6.02%.

Take `COc1ccc(-c2ccc(C3[C@@H]4CN(S(=O)(=O)c5cn(C)cn5)C[C@H]3N4)cc2)cc1` (stereo partly drawn): the inhibition was -4.84%.

Regarding `O=C(Cc1ccc(Cl)cc1)c1ccccc1`, the inhibition is -54.5%.

Consider `COc1ccc2c(C)cc(SCC(=O)NCC3CCCO3)nc2c1` (stereo not drawn), for which the inhibition was 1.77%.

Regarding `COc1cccc(NC(=O)COC(=O)c2ccc3ccccc3n2)c1`, the inhibition is -7.67%.

In the case of `CS(=O)(=O)N1[C@@H](C#N)[C@H](c2ccc(C#CC3CCCCC3)cc2)[C@@H]1CO`, the inhibition is -1.7%.

Consider `COc1ccc(C#Cc2ccc([C@H]3[C@@H](CO)N4CCCCN(S(=O)(=O)c5cn(C)cn5)C[C@H]34)cc2)cc1`, for which the inhibition was 66.3% [at 25 µM] (active).

`CC(=O)c1c(C)[nH]c(C(=O)OCC(=O)Nc2c(C)n(C)n(-c3ccccc3)c2=O)c1C`: the inhibition was 6.04%.

`CCOC(=O)COc1nc(C)cc(C(F)(F)F)c1C#N`: the inhibition is 7.91%.

Take `O=C(Nc1ncccc1O)c1ccc(S(=O)(=O)N2CCCC2)cc1`: the inhibition was -13.1%.

On to `CC[C@H]1CN2CCc3cc(OC)c(OC)cc3[C@@H]2C[C@@H]1C[C@H]1NCCc2cc(OC)c(OC)cc21`, for which the inhibition is 89.6% (active).

Consider `O=C(COC(=O)Cc1ccc([N+](=O)[O-])cc1)NC1CCCCCC1`, for which the inhibition was 2.86%.

Turning to `Cc1ccc(S(=O)(=O)N2CCN(C(=O)Cc3sc(C)nc3-c3ccc(F)cc3)CC2)c(C)c1`, the inhibition is -8.23%.

Regarding `CCOC(=O)C(CC)/C(C)=N\NC(=O)c1cccc(C)c1` (stereo not drawn), the inhibition was -2.97%.

Regarding `O=C(C[C@H]1C=C[C@@H](NC(=O)c2cnccn2)[C@H](CO)O1)NCc1ccccc1F`, the inhibition was 3.55% [at 25 µM].

On to `O=C(COC(=O)c1ccc(F)cc1)Nc1ccc2c(c1)OCO2`, for which the inhibition is -50.8%.

Take `COc1ccc2c(c1)c1ncn(Cc3ccccn3)c(=O)c1n2C`: the inhibition was 56.2% (active).

Take `COc1ccc(CCNC(=O)CN(c2ccccc2)S(=O)(=O)c2ccccc2)cc1`: the inhibition is 11.3%.

As for `COc1ccc2c(c1)c(=Cc1ccc(N(C)C)cc1)c1cc(-c3ccccc3)[n+](C)n12`, the inhibition is 104% (active).

As for `Cc1ccsc1C(=O)OCC(=O)c1cc2ccccc2o1`, the inhibition is -95.3%.

Regarding `CCCN(CC(=O)Nc1ccccc1C)C(=O)c1ccc(OCC(=O)N2CCOCC2)c(OCC)c1`, the inhibition is 23.3% (active).

Consider `O=C(O)C(c1cccs1)C1(O)CCCCC1` (stereo not drawn), for which the inhibition is 6.28%.

Take `CS(=O)(=O)Nc1ccc2c(c1)[C@H]1C[C@@H](CC(=O)NCCc3ccccc3)O[C@@H](CO)[C@H]1O2`: the inhibition is -1.64% [at 25 µM].

Turning to `CCn1cc(-c2cc(C(=O)O)on2)c(C)n1`, the inhibition was 8.77%.

Take `COc1cccc(NC(=O)CN(C)CC(=O)Nc2ccc3c(c2)CCC3)c1`: the inhibition was 8.15%.

In the case of `CCC(=O)N1CC2(CCN(Cc3ccc(Cl)cc3)CC2)c2c(n(C)c3cc(OC)ccc23)[C@@H]1CO`, the inhibition was 4.53% [at 25 µM].

As to `Oc1c(Cl)cc(Cl)c(Cl)c1Cc1c(O)c(Cl)cc(Cl)c1Cl`, the inhibition was 90.9% (active).

Regarding `O=C(OCC(=O)N1CCCC1=O)c1cc(S(=O)(=O)N2CCOCC2)ccc1Cl`, the inhibition is 17.8%.

`C[C@@H]1CN([C@@H](C)CO)C(=O)c2cc(C#CCc3ccccc3)cnc2O[C@@H]1CN(C)C(=O)C1CCOCC1`: the inhibition was 65% [at 25 µM] (active).

In the case of `CC(=O)Nc1cccc(C(=O)OCC(=O)NCc2cc(C)c(O)c(C)c2)c1`, the inhibition was -53.4%.

Regarding `CCCNC(=O)c1ccc(Cl)c(Cl)c1`, the inhibition is 0.458%.

On to `CN(C)CCNC(=O)c1ccc(Cl)c2cc3ccccc3nc12`, for which the inhibition is 80.1% (active).

As to `CC1CCCC(NC(=O)c2cc(S(=O)(=O)N3CCCCC3)ccc2Cl)C1C` (stereo not drawn), the inhibition is 6.89%.

Regarding `N#C[C@H]1N[C@H](CO)[C@@H]1c1ccc(C#Cc2ccccc2F)cc1`, the inhibition was -56.4% [at 25 µM].

On to `CCC(C)N(C(=O)COC(=O)c1nc(Cl)ccc1Cl)C1CCS(=O)(=O)C1` (stereo not drawn), for which the inhibition was 3.49%.

Regarding `COc1ccc(NC(=O)c2cc3nc(-c4ccccc4)cc(C)n3n2)cc1OC`, the inhibition was -3.33%.

With `CN(CC(=O)Nc1ccc(OC(F)(F)F)cc1)C(=O)C1CCC1`, the inhibition was -5.45%.

Consider `CN1C(=O)c2cc(NC(=O)c3cccc(F)c3)ccc2OC[C@@H]2O[C@@H](CC(=O)NCC3CCCCC3)CC[C@H]21`, for which the inhibition was 28.6% [at 25 µM] and 23.2% [at 25 µM].

For `O=C(NC1CC1)c1ccc(-c2ccccc2)cc1`, the inhibition is -88.4%.

As to `COc1ccc(NC(=O)Nc2ccc3c(c2)C(=O)N([C@@H](C)CO)C[C@H](C)[C@H](CN(C)Cc2ccc(C(F)(F)F)cc2)OCCCC[C@H](C)O3)cc1`, the inhibition was 8.72%.

In the case of `Cc1cccc(-c2ccccc2[C@@H]2[C@H](C#N)N(c3ncc(-c4ccccc4)s3)[C@H]2CO)c1`, the inhibition is -6.41% [at 25 µM].

On to `C/C=C/c1cnc2c(c1)C(=O)N([C@@H](C)CO)C[C@@H](C)[C@@H](CN(C)C(=O)C1CCOCC1)O2`, for which the inhibition was -23% [at 25 µM].

Regarding `CCOc1ccc(NC(=O)NNC(=O)c2ccc(Cl)cc2Cl)cc1`, the inhibition is 10.3%.

Consider `Cc1cccc(-c2ccc(C3[C@@H]4CN(C(=O)Nc5ccc(C(F)(F)F)cc5)C[C@H]3N4)cc2)c1` (stereo partly drawn), for which the inhibition was 55.5% (active).

As to `CN(C)CCNC(=O)Nc1cccc(Cl)c1Cl`, the inhibition was 7.22%.

`COc1ccc(CN2CCC(c3nc4ccc(Cl)cc4[nH]3)CC2)cc1`: the inhibition was 7.72%.

With `O=C(Nc1ccccc1)c1nnsc1S(=O)(=O)c1ccc(Cl)cc1`, the inhibition is 96.6% (active).

Turning to `O=C(Nc1ccc(N2CCOCC2)cc1)c1cccc(S(=O)(=O)N2CCOCC2)c1`, the inhibition was 14.5%.

For `Fc1ccc(-c2ccc(NCCN3CCOCC3)nn2)cc1`, the inhibition was -11.3%.

In the case of `COc1ccc(C#Cc2ccc([C@@H]3[C@@H](CO)N4CCCCN(C(=O)c5ccncc5)C[C@@H]34)cc2)cc1`, the inhibition is -18.8% [at 25 µM].

With `CCc1noc(C)c1C(=O)N1CCN(S(=O)(=O)c2cccc(C(F)(F)F)c2)CC1`, the inhibition is 1.62%.

As to `Cc1cccc(CN2CCN(Cc3cnn(-c4ccccc4F)c3)CC2CCO)n1` (stereo not drawn), the inhibition was -1.95%.

For `CC1Cc2ccccc2N1S(=O)(=O)c1cccc(C(=O)NCC(c2ccco2)N2CCCC2)c1` (stereo not drawn), the inhibition was 8.41%.

`CCN1CCN(c2ccc(S(=O)(=O)N3CCCCC3)cc2NC(=O)c2cccc(NC(C)=O)c2)CC1`: the inhibition is 1.54%.

`CC(NC(=O)c1ccccc1)C(=O)Nc1ccccc1` (stereo not drawn): the inhibition was 3.04%.

On to `Cc1ccnc(Nc2nc3ccccc3s2)n1`, for which the inhibition is -62.3%.

For `COc1ccc2ccccc2c1CNc1nnnn1C`, the inhibition was -1.14%.

`O=C(CSc1nnc(-c2ccc([N+](=O)[O-])cc2)o1)Nc1ccccn1`: the inhibition was -47.6%.

With `Cc1cc(C(=O)COC(=O)CNC(=O)c2ccc(F)cc2)c(C)n1Cc1ccco1`, the inhibition was 29.3%.

`COCC(=O)N1CC2(CN(S(C)(=O)=O)C2)c2c(n(C)c3cc(OC)ccc23)[C@@H]1CO`: the inhibition was 2.58% [at 25 µM].

Regarding `CC(C)NC(=O)N(C)C[C@H]1Oc2ccc(N(C)C)cc2CC(=O)N(C)C[C@@H]1C`, the inhibition is 6.49%.

As for `CC(C)N(C(=O)CN1CCN(S(=O)(=O)c2ccc(Br)s2)CC1)C(C)C`, the inhibition was 3.09%.

`CC(C)NC(=O)N(C)C[C@H]1Oc2ccc(NS(C)(=O)=O)cc2C(=O)N(C)C[C@@H]1C`: the inhibition is 0.384%.
